Screening results: PubChem, National Center for Advancing Translational Sciences (NCATS)
Only some compounds are listed: those with a hit (about 0.45% of all), similar ones and a draw of the others.
EPAC2 agonist = qHTS for Agonist of cAMP-regulated guanine nucleotide exchange factor 4 (EPAC2): primary screen; Rap guanine nucleotide exchange factor 4 (Homo sapiens), Q8WZA2; EPAC2 activation, biochemical qHTS; response scale: 100% = 6.5 mM cAMP response; Potency, µM (series often up to 154 µM), for the others: top-dose activation, usual class: activators; hit rate 0.079% among 360,000; AID 720711, 2013; also: nearly all actives have a fitted effect of over 50% in size
Target sequence (Q8WZA2 whole entry, looked up): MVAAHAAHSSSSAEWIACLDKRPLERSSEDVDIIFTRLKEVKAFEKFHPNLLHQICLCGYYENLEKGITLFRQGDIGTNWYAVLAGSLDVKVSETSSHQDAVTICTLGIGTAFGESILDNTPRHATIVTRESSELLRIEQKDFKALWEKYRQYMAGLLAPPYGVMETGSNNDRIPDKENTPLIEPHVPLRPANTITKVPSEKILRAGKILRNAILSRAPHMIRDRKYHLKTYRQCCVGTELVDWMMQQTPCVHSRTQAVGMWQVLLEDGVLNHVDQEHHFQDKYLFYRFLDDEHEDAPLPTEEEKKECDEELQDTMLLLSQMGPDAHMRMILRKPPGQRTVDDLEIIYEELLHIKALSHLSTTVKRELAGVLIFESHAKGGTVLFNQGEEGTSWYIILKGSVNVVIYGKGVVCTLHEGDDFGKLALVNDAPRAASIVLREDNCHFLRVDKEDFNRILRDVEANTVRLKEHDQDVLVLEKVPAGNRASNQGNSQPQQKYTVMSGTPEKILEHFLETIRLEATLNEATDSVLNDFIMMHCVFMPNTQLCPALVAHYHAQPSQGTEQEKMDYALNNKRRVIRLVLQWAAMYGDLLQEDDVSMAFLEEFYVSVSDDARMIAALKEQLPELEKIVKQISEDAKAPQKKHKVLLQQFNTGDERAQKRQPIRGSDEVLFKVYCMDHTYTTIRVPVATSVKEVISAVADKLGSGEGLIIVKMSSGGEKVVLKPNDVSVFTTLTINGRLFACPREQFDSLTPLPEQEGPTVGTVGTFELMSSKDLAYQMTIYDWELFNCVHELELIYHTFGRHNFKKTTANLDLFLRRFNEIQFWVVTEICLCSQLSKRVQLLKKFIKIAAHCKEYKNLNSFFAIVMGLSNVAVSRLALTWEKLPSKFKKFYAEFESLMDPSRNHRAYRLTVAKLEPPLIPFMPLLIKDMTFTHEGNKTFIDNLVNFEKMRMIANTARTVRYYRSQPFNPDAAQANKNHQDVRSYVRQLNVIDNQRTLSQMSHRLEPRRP
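Compounds were added across a concentration range to EPAC2 (100 nM), RAP1B-BODIPY-GDP (250 nM) and GDP (50 uM). After 5 min at room temperature, fluorescence was recorded at 5-min intervals for 30 min.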
EPAC1 agonist = qHTS for Agonist of cAMP-regulated guanine nucleotide exchange factor 3 (EPAC1): primary screen; Rap guanine nucleotide exchange factor 3 (Homo sapiens), O95398; EPAC1 agonist qHTS, biochemical assay; response scale: 100% = response to 6.5 mM cAMP; Potency, µM (top dose mostly 154 µM), without a hit: top-dose activation, usual class: activators; hit rate 0.073% among 360,000; also: nearly all actives have a fitted effect of over 60% in size
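Normalized to 6.5 mM cAMP, activity reflects EPAC1-catalysed release of BODIPY-GDP from Rap1B, followed kinetically over 30 min at 480 nm excitation, 540 nm emission. Reaction contained 100 nM EPAC1, 250 nM Rap1B-BODIPY-GDP, 50 uM GDP.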
EPAC1 antag = qHTS for Antagonist of cAMP-regulated guanine nucleotide exchange factor 3 (EPAC1): primary screen; Potency, µM (doses to about 115 µM), inactives show at the highest dose activity change, negative = inhibition, actives largely listed as inhibitors; Rap guanine nucleotide exchange factor 3 (Homo sapiens), O95398; EPAC1 GEF assay, Rap1b-BODIPY-GDP exchange fluorescence; hit rate 0.14% among 360,000;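 also: plate controls were vehicle for no effect and positive control for full effect; nearly all actives have a fitted effect of over 50% in size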
EPAC2 antagonist = qHTS for Antagonist of cAMP-regulated guanine nucleotide exchange factor 2 (EPAC2): primary screen; AID 720708, 2013; hit rate 0.18% among 360,000; Potency, µM (doses to about 114 µM), without a hit: at the top dose activity, negative = inhibition, most hits filed as inhibitors; EPAC2 GEF exchange of Rap1B-BODIPY-GDP, fluorescence; Rap guanine nucleotide exchange factor 4 (Homo sapiens), Q8WZA2; also: % is scaled to controls: 0 for no effect and ±100 for the full control effect; nearly all actives have a fitted effect of over 45% in size
USP1-UAF1 inh = Inhibitors of USP1/UAF1: Primary Screen. Ubiquitin carboxyl-terminal hydrolase 1 (Homo sapiens), O94782. recombinant USP1/UAF1, Ub-Rhodamine cleavage fluorescence. Potency, µM (series often up to 57.1 µM), without a hit: top-dose activity change, negative = inhibition, hits mostly inhibitors. hit rate 0.23% among 390,000. AID 743255, 2014; also: % is scaled to controls: 0 for no effect and ±100 for the full control effect; nearly all actives have a fitted effect of over 60% in size
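High-throughput fluorogenic screen: 1nM USP1/UAF1 complex, Ub-Rho substrate 150nM final, 50mM HEPES pH 7.8 with 0.5mM EDTA, 0.1 mg/ml BSA, 1mM TCEP and 0.01% Tween-20.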
* marks the source's active call; other numbers are inactive results; ? = inconclusive; · = no result given; ! = repeats disagree. Calls follow the shape of the dose curve; as a rule, active = well fitted curve in the direction sought with a large enough effect; inconclusive = small, poorly fitted or top-dose-only effect, or another doubt; inactive = no such curve, though single readings can be large; an effect the other way counts as inactive or inconclusive. Potency is read from the fitted curve at half-maximal effect.

SMILES | EPAC2 agonist | EPAC1 agonist | EPAC1 antag | EPAC2 antagonist | USP1-UAF1 inh
CCN(Cc1ccccc1)S(=O)(=O)c1ccc2c(c1)CC(C)N2C(=O)C1CCC1 (configuration not stated) | · | · | · | · | -13%
CN(N=Nc1cccc([N+](=O)[O-])c1)c1ccccc1 | 4% | 27% | -5% | -14% | -19%
CC[n+]1c(/C=C(\C)OC)sc2ccccc21 | 2% | 2% | -21% | -8% | -17%
O=C(c1ccco1)N1N=C(C2CCCCC2)CC1(O)C(F)(F)F (configuration not stated) | 0% | -4% | -19% | ? | -9%
CN1CCN(c2cc(N3CCN(C(=O)c4ccco4)CC3)c3c4c(onc24)-c2ccccc2C3=O)CC1 | 7% | 8% | ? | -13% | ?
COc1ccccc1C=C1SC(=S)NC1=O | 6% | -7% | ? | -23% | 2%
CC1CC1c1ccc(/C=C(\C#N)C(=O)Nc2ccccc2Cl)o1 (configuration not stated) | 4% | 100µM* | -14% | 5% | ?
CN1CCc2nc3sc(C(=O)c4ccc(F)cc4)c(N)c3cc2C1 | · | · | · | · | -25%
COC(=O)C1CCN(S(=O)(=O)c2cc3c4c(c2)C(C)C(=O)N4CCC3)CC1 (configuration not stated) | · | · | · | · | -4%
CN1c2ccc(Cl)cc2-c2nc(SCC(=O)NCc3ccccc3)ncc2S1(=O)=O | · | · | · | · | -18%
Nc1cc(N)c(OCC(F)(F)F)cc1OCC(F)(F)F | 5% | -19% | -1% | -5% | 25µM*
CCCC[C@@H]1C[C@H]1[C@@H](NC(=O)c1cccs1)c1ccc(Cl)cc1 | 2% | 2% | -17% | ? | -13%
COC(=O)CC1(c2ccc(OC)cc2)C(=O)c2ccccc2C1=O | 4% | 6% | 6% | 45µM* | -5%
Cc1cc(C)c(C(=O)c2cccs2)c(C)c1 | 6% | 3% | 6% | 28µM* | -11%
Cc1ccc(CNC(=O)c2cccc3c2C(=O)c2ccc(N4CCCCC4)cc2S3(=O)=O)cc1 | 56µM* | 10µM* | 320% | 309% | 321%
N#CC1=C2SCN(C3CCCCC3)CN2C(=O)CC1c1ccc(Cl)cc1 (configuration not stated) | · | · | · | · | -22%
O=C(O)CSc1cc(NS(=O)(=O)c2ccc(Cl)cc2)c2ccccc2c1O | ? | 28% | ? | 79µM* | 25µM*
CC(=O)[C@]1(O)Cc2c(O)c3c(c(O)c2[C@@H](O[C@H]2C[C@H](N)[C@H](O)[C@H](C)O2)C1)C(=O)c1ccccc1C3=O | 112µM* | 100µM* | 127% | 105% | 28µM*
COc1cc2ccccc2cc1C(=O)N1CC(C)CC(C)C1 (configuration not stated) | 9% | -3% | -4% | 28µM* | -5%
COc1cccc(C(=O)Nc2nc(-c3nnn(-c4ccccc4C(F)(F)F)c3C)ns2)c1 | · | · | · | · | 4%
COc1ccccc1N(C(C)=O)C1=C(Cl)C(=O)c2ccccc2C1=O | 26% | 5% | -23% | 18% | 18µM*
CCOc1cc(S(=O)(=O)N(CC)CC)ccc1Cl | 2% | 6% | -4% | 40µM* | -23%
O=C1NC(=S)S/C1=C\c1cc(Cl)cc(Cl)c1O | -11% | -10% | 40µM* | 56µM* | ?
CC(=O)Nc1sc2c(c1-c1nc3ccccc3s1)CCN(C(C)C)C2 | 63µM* | 16% | 15% | 36% | -36%
COc1cc(/C=C2\C(=O)N(c3ccc(NC(C)=O)cc3)N=C2c2ccccc2)ccc1O | 12% | 11% | -12% | 19% | -11%
CCOC(=O)C1=C(C)N[C@@]2(O)c3ccccc3C(=O)[C@@]12O | 4% | 3% | -3% | 14% | -21%
CC(NC(=O)Nc1ccc(O)cc1)(C(F)(F)F)C(F)(F)F | -19% | -2% | 79µM* | ? | ?
COC(CNC(=O)c1ccc2c3c(onc13)-c1ccccc1C2=O)OC | 50µM* | 56µM* | ? | ? | 18µM*
